Experimental findings from PubChem BioAssay (NCATS) are described below.

Records with an inconclusive call do not appear. Unmarked numbers belong to inactive results. Activity calls are given as the source filed them. The call rests on the fitted dose curve; in most records, active means well fitted curve in the direction sought with a large enough effect; inconclusive means small, poorly fitted or top-dose-only effect, or another doubt; inactive means no such curve, though single readings can be large; an effect the other way counts as inactive or inconclusive.

In assay [1] the target is ATP-dependent 6-phosphofructokinase (Trypanosoma brucei brucei) (UniProt O15648). Kind of assay: qHTS Assay to Find Inhibitors of T. brucei phosphofructokinase: hit validation (AID 492961).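 Further: luminescence reports ADP formed as PFK phosphorylates fructose-6-phosphate with ATP; on the % scale 0 is the no-effect control and ±100 the full control effect.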 Put shortly:
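Percent activity derived from corrected luminescence, normalized between 0x and 1x enzyme controls, then fitted to concentration-response curves. Conditions: 1.25 nM PFK, 0.1 mM ATP, 0.5 mM F6P, 45 min RT.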

Assay [2] deals with Luciferin 4-monooxygenase (Photinus pyralis) (UniProt P08659). Put plainly: Biochemical firefly luciferase enzyme assay for NPC (AID 624030).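 Further: purified P. pyralis luciferase at 10 nM with luciferin and ATP substrate; 0% = DMSO and -100% = full luciferase inhibition by PTC124 control; nearly all actives have a fitted effect of over 70% in size.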 A digest of the protocol: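 Counter-screen for direct inhibition of the luciferase enzyme by approved-drug library compounds, run at 10 nM enzyme in 50 mM Tris acetate (final). Luminescence was read within 5 min of enzyme-buffer addition and normalized to PTC124 versus DMSO (0%).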
Chain of Luciferin 4-monooxygenase (Photinus pyralis) (P08659 whole entry, looked up): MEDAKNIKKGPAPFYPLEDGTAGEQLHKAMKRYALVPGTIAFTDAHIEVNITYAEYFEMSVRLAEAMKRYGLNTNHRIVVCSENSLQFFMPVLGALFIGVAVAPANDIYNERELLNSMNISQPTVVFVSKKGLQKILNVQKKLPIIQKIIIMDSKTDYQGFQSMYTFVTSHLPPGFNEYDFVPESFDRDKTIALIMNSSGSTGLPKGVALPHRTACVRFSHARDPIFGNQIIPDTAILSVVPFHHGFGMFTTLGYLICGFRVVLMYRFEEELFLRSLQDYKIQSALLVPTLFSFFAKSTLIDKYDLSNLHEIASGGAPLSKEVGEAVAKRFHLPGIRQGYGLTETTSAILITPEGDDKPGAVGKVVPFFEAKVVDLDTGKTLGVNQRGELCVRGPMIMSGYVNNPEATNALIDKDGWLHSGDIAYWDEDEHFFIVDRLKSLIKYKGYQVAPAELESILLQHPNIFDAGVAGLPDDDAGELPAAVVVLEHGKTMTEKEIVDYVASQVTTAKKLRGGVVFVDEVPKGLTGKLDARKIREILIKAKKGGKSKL

Assay [3] in a line: qHTS profiling for inhibitors of Plasmodium falciparum proliferation (AID 504749). Further: potency means the concentration at half of the fitted maximal effect.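 On activity, negative = inhibition: 0% = DMSO vehicle and full inhibition = artemisinin control.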 On all read-outs here: nearly all actives have a fitted effect of over 60% in size. The settings on record: P. falciparum in erythrocytes, SYBR Green DNA, 72 h; for activity, negative = inhibition: at 28.7 µM (top of the series). Put shortly: (§1)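 Fluorescence of SYBR Green-bound parasite DNA, read at 485/535 nm, served as the growth measure. Infected erythrocytes were cultured with compound 72 h; artemisinin (0.29 uM) and DMSO wells defined the normalization range.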
(In qHTS, concentration-response curves come from the screen itself.)

The test system of assay [4] is CP185. The description is as above. The settings on record: P. falciparum in erythrocytes, SYBR Green DNA, 72 h; series mostly up to 28.7 µM. Put shortly: as §1
For assay [5], the system named is CP192. The description is as above. The settings on record: P. falciparum in erythrocytes, SYBR Green DNA, 72 h; series mostly up to 28.7 µM. A digest of the protocol:
as §1

Assay [6] concerns CP211. Described as above. The settings on record: P. falciparum in erythrocytes, SYBR Green DNA, 72 h; series mostly up to 28.7 µM. Put shortly:
as §1

Assay [7] has as its system CP238. The assay is described as above. The settings on record: P. falciparum in erythrocytes, SYBR Green DNA, 72 h; series mostly up to 28.7 µM. Put shortly:
as §1

The subject of assay [8] is CP252. The description is as above. The settings on record: P. falciparum in erythrocytes, SYBR Green DNA, 72 h; series mostly up to 28.7 µM. Put shortly: as §1
For assay [9], the system named is CP262. Described as above. The settings on record: P. falciparum in erythrocytes, SYBR Green DNA, 72 h; series mostly up to 28.7 µM. Put shortly:
as §1

Assay [10] has as its system CP265. Described as above. The settings on record: P. falciparum in erythrocytes, SYBR Green DNA, 72 h; series mostly up to 28.7 µM. A digest of the protocol: as §1
The subject of assay [11] is CP269. The description is as above. The settings on record: P. falciparum in erythrocytes, SYBR Green DNA, 72 h; series mostly up to 28.7 µM. Put shortly: as §1
For assay [12], the system named is CP286. Described as above. The settings on record: P. falciparum in erythrocytes, SYBR Green DNA, 72 h; series mostly up to 28.7 µM. Put shortly: as §1
In assay [13] the test system is CP315. Described as above. The settings on record: P. falciparum in erythrocytes, SYBR Green DNA, 72 h; series mostly up to 28.7 µM. Put shortly: as §1
Assay [14] has as its system CP329. Described as above. The settings on record: P. falciparum in erythrocytes, SYBR Green DNA, 72 h; series mostly up to 28.7 µM. A digest of the protocol:
as §1

Assay [15] concerns DFO2036. The description is as above. The settings on record: P. falciparum in erythrocytes, SYBR Green DNA, 72 h; series mostly up to 28.7 µM. A digest of the protocol: as §1
In assay [16] the test system is Dd2. The description is as above. The settings on record: P. falciparum in erythrocytes, SYBR Green DNA, 72 h; series mostly up to 28.7 µM. Put shortly:
as §1

In assay [17] the test system is ECU. Described as above. The settings on record: P. falciparum in erythrocytes, SYBR Green DNA, 72 h; series mostly up to 28.7 µM. Put shortly: as §1
The subject of assay [18] is FAB9. Described as above. The settings on record: P. falciparum in erythrocytes, SYBR Green DNA, 72 h; series mostly up to 28.7 µM. A digest of the protocol: as §1
Assay [19] has as its system JCK. The description is as above. The settings on record: P. falciparum in erythrocytes, SYBR Green DNA, 72 h; series mostly up to 28.7 µM. Put shortly:
as §1

The subject of assay [20] is N140. The assay is described as above. The settings on record: P. falciparum in erythrocytes, SYBR Green DNA, 72 h; series mostly up to 28.7 µM. A digest of the protocol: as §1

Chain of ATP-dependent 6-phosphofructokinase (Trypanosoma brucei brucei) (O15648 whole entry, looked up): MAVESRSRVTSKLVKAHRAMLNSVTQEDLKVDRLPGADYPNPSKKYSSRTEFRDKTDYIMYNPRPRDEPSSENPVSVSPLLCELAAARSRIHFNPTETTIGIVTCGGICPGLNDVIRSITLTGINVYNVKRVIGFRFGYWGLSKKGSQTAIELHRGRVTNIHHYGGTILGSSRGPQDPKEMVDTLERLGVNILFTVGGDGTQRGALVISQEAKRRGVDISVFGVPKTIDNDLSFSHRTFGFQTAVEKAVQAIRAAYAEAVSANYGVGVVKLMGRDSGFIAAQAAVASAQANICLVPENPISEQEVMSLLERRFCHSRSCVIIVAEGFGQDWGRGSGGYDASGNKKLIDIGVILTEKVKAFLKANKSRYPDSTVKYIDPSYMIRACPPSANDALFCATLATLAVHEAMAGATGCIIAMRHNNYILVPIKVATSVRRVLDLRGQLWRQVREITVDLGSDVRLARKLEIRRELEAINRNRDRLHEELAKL

`CC1C(=O)C(=O)C=CN1C` (stereo not given): the Potency result in assay [1], in assay [2], in [4], in assay [5], in assay [6] and in assay [7] was “inactive” each time. Besides, the Potency entry in [8], in assay [9], in assay [10], in assay [11], in assay [12] and in assay [13] was “inactive” each time. The Potency entry in assay [14], in assay [15], in [16], in [17], in assay [18] and in assay [19] was “inactive” each time. The Potency entry in assay [20] was “inactive”. Further, the activity, negative = inhibition in assay [3] (parasite line A) was 3.53%; in [3] (parasite line B) it was 9.14%.
`CC(CN1CC(=O)NC(=O)C1)N1CC(=O)NC(=O)C1` (stereo not given): the Potency result in [1], in assay [2], in assay [4], in assay [6], in assay [7] and in [8] was “inactive” in each case. Also, the Potency entry in [9], in assay [10], in assay [11], in assay [12], in assay [13] and in assay [14] was “inactive” throughout. Moreover, the Potency result in [15], in assay [16], in [17], in assay [18], in assay [19] and in assay [20] was “inactive” in each case. For the same compound, the activity, negative = inhibition in assay [3] (parasite line A) was 1.79%; in [3] (parasite line B), 0.945%.
As for `Nc1ncn(C2C[C@H](O)[C@@H](CO)O2)c(=O)n1` (stereo not given in full), the Potency entry in [1], in assay [2], in [4], in assay [5], in assay [6] and in assay [7] was “inactive” each time. Also, the Potency entry in [8], in assay [9], in [10], in assay [11], in assay [12] and in assay [13] was “inactive” throughout. The Potency entry in assay [14], in assay [15], in assay [16], in assay [17], in assay [18] and in [19] was “inactive” each time. The Potency result in assay [20] is “inactive”. Further, the values for the activity, negative = inhibition in assay [3] (parasite line A) and in assay [3] (parasite line B) were 2.14% and -13.9%, respectively.
Regarding `Cc1cc2nc3c(=O)[nH]c(=O)nc-3n(CC(O)C(O)C(O)COP(=O)(O)O)c2cc1C` (stereo not given), the Potency entry in assay [1], in [2], in assay [4], in [5], in assay [6] and in assay [7] was “inactive” each time. Further, the Potency entry in [8], in assay [9], in assay [10], in [11], in [12] and in assay [13] was “inactive” in each case. The Potency result in assay [14], in assay [15], in [16], in assay [17], in assay [18] and in [19] was “inactive” throughout. In addition, the Potency entry in [20] is “inactive”. Besides, the activity, negative = inhibition was -0.201% in assay [3] (parasite line A) and 1.68% in assay [3] (parasite line B).
Turning to `Nc1nc2[nH]cc(CCc3ccc(C(=O)NC(CCC(=O)O)C(=O)O)cc3)c2c(=O)[nH]1` (stereo not given), the Potency result in assay [1] and in assay [2] was “inactive” each time. Besides, the Potency in assay [3] (parasite line A) was 126 nM (active); in assay [3] (parasite line B), 199 nM (active); in assay [5], 9530 nM (active); in [6] it was 3790 nM (active); in assay [7], 11200 nM (active); in assay [8], 158 nM (active). Moreover, the Potency in assay [9] is 426 nM (active); in assay [13], 953 nM (active); in assay [14] it was 1200 nM (active); in assay [15] it was 63.1 nM (active); in assay [16] it was 5010 nM (active); in assay [17], 199 nM (active). Further, the figures for the Potency in assay [18], in assay [19] and in [20] were 316 nM (active), 5620 nM (active) and 3160 nM (active), respectively.
